Screening results as filed in PubChem BioAssay.
The list is not random: actives were taken first. Their share in the collection is about 3.1%.
A549 viability: Nrf2 qHTS screen for inhibitors: counterscreen for cytotoxicity. A549 ARE-Fluc cells, CellTiter-Fluor viability, 18-24 h. Potency, µM (top dose mostly 46 µM), for inactives: at the highest dose activity change, negative = cytotoxicity, actives largely listed as inhibitors. 390,000 tested, 0.16% active. AID 504648, 2011; further: on the % scale 0 is the no-effect control and ±100 the full control effect
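Cytotoxicity counterscreen: CellTiter-Fluor fluorescence was measured in A549 ARE_Fluc cells after 18-24 h of compound exposure in a concentration series. The subsequent BugLite luminescent read reports ARE-luciferase activity.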
IDH1 R132H inh: qHTS for Inhibitors of mutant isocitrate dehydrogenase 1 (IDH1): qHTS; Isocitrate dehydrogenase [NADP] cytoplasmic (Homo sapiens), O75874; IDH1-R132H enzyme, NADPH consumption, diaphorase/resazurin fluorescence; Potency, µM (series often up to 76.6 µM), without a hit: at the highest dose activity change, negative = inhibition, usual class: inhibitors; 390,000 tested, 0.093% active; further: on the % scale 0 is the no-effect control and ±100 the full control effect; nearly all actives have a fitted effect of over 65% in size
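IDH1-R132H (0.5 ug/mL dispensed) in pH 7.5 Tris buffer was preincubated 30 min with compound, then given a substrate mix of 0.016 mM NADPH and 2 mM alpha-KG for 80 min at room temperature; remaining NADPH was read by diaphorase/resazurin fluorescence.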
Mito fusion act: qHTS Assay for Small Molecule Inhibitors of Mitochondrial Division or Activators of Mitochondrial Fusion; S. cerevisiae fusion-defective mutant growth rescue, CellTiterGlo 48 h; Potency, µM (top dose mostly 46.1 µM), for inactives: top-dose growth rescue (activation), most hits filed as activators; 320,000 tested, 0.23% active; AID 485298, 2010; further: % of control where 0% means no effect; nearly all actives have a fitted effect of over 45% in size
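Read-out: ATP-based luminescence (CellTiterGlo, 10 min ambient) reporting growth of fusion-defective ts yeast after 48 hours at 37C on glycerol/ethanol YPEG medium in the presence of compound.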
TrxR1 substrate: qHTS Assay for Substrates of Mammalian Selenoprotein Thioredoxin Reductase 1 (TrxR1): qHTS | Potency, µM (doses to about 114 µM), for inactives: at the top dose activity change, negative = substrate turnover | Thioredoxin reductase 1, cytoplasmic (Rattus norvegicus), O89049 | 390,000 tested, 0.01% active | purified TrxR1 substrate turnover, NADPH consumption readout; further: on the % scale 0 is the no-effect control and ±100 the full control effect; nearly all actives have a fitted effect of over 50% in size
Target sequence (O89049 whole entry, looked up): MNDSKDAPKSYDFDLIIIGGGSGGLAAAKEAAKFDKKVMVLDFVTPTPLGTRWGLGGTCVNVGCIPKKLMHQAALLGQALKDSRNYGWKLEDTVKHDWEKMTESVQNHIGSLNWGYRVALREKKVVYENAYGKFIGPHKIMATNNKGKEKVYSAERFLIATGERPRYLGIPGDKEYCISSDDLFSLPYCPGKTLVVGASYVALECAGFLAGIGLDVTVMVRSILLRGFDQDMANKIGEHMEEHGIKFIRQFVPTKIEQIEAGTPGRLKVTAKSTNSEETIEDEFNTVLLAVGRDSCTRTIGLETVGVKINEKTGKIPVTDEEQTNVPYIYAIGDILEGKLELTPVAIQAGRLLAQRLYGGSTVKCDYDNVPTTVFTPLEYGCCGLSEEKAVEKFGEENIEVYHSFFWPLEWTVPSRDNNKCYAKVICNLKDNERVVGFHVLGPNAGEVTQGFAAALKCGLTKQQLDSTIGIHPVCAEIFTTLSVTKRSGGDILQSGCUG
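Rat TrxR1, dispensed at 90 nM, was prereduced with 400 uM NADPH (final) for 5 min at ~22 deg C, then incubated with compound 15 min before 400 uM selenite. A first-read NADPH fluorescence drop versus no-compound background flagged substrates.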
rTrxR1 inhibitor: qHTS Assay for Inhibitors of Mammalian Selenoprotein Thioredoxin Reductase 1 (TrxR1): qHTS | Potency, µM (titrated, usually from 114 µM), without a hit: at the highest dose activity change, negative = inhibition, most hits filed as inhibitors | AID 588453, 2011 | recombinant rTrxR1, NADPH fluorescence consumption, selenite substrate | 390,000 tested, 1% active; further: on the % scale 0 is the no-effect control and ±100 the full control effect; nearly all actives have a fitted effect of over 65% in size
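Rat TrxR1 (90 nM in the dispensed reagent) was pre-reduced with 400 uM NADPH for 5 min at room temperature, then incubated with compound for 15 min. After 400 uM selenite was added, NADPH fluorescence (Ex 340/Em 450 nm) was followed for 8 min.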
Nrf2 inh: Nrf2 qHTS screen for inhibitors; A549 ARE-Fluc reporter, luciferase luminescence, 18-24 h; 360,000 tested, 2.1% active; Potency, µM (titrated, usually from 46 µM), for inactives: at the top dose activity change, negative = inhibition, actives largely listed as inhibitors; further: on the % scale 0 is the no-effect control and ±100 the full control effect; nearly all actives have a fitted effect of over 60% in size
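A549 ARE_Fluc cells, 5000/well, 5% FBS OPTI-MEM; compounds in dose-response, 18-24 h at 37 °C/5% CO2; CellTiter-Fluor viability read (Ex 405/Em 525), then BugLite luciferase luminescence = Nrf2 activity.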
Starred values were filed as active, the others as inactive; ? = inconclusive; · = not tested or not shown; ! = not active in a repeat; [ ] = remark or other dose. The call rests on the fitted dose curve; in most records, active means well fitted curve in the direction sought with a large enough effect; inconclusive means small, poorly fitted or top-dose-only effect, or another doubt; inactive means no such curve, though single readings can be large; an effect the other way counts as inactive or inconclusive. Potency means the concentration at half of the fitted maximal effect.

SMILES | A549 viability | IDH1 R132H inh | Mito fusion act | TrxR1 substrate | rTrxR1 inhibitor | Nrf2 inh
CCN(CC)S(=O)(=O)c1ccc(C)c(NC(=O)CNc2cccc(S(=O)(=O)N3CCCC3)c2)c1 | -17% | 0% | -2% | 0% | 12% | ?
CC1CCN(S(=O)(=O)c2ccc(C(=O)N3CCCC(C(F)(F)F)C3)cc2)CC1 (centres undefined) | -14% | -11% | 3% | -12%[57.1 µM] | 4%[57.1 µM] | 21µM*
O=C(/C=C/c1ccc(OC(F)F)cc1)Nc1cccc(S(=O)(=O)NC2=NCCCCC2)c1 | ? | 6% | -5% | -11% | -7% | 18µM*
O=c1[nH]c(=S)c2[nH]cnc2[nH]1 | -2% | · | · | -9% | -35% | -16%
COc1ccc(N2CCN(C(=O)CSc3c4c(nc5ccc(Cl)cc35)CCCC4)CC2)cc1 | -21% | -10% | · | 2% | 10% | ?
Nc1ccc(/C=C/c2ccnc3ccccc23)cc1 | · | · | · | 10%[0.0914 µM] | 23% | ·
C=CCn1c(O)c(N=NC(=O)CNC(=O)/C=C/c2ccco2)c2ccccc21 | -3% | -16% | 0% | -2% | 14µM* | 6%
COc1cc(O)c(C=NN2C(=O)CSC2=S)c(OC)c1 | · | -3% | · | · | · | ·
CCOc1ccc(C(=O)Nc2ccc(NC(=O)c3ccco3)c(Cl)c2)cc1Br | ? | 0% | 2% | 29% | 10% | ?
Cc1cccc(C)c1NC(=O)COC(=O)c1cccc2c1C(=O)c1ccccc1C2=O | -3% | 5% | 0% | -20% | -22% | 18µM*
COc1ccccc1NC(=O)C(=O)N1N=C(C(C)C)CC1(O)C(F)(F)F (centres undefined) | -21% | 2% | 0% | 5% | -1% | 23µM*
CCOc1ccc(C(=O)COC(=O)c2cc([N+](=O)[O-])ccc2N2CCOCC2)cc1 | -6% | 0% | -4% | -7% | 7% | 18%
Cc1cc(C(=O)Nc2ccc(C(C)C)cc2)c2c(C)nn(-c3ccccc3)c2n1 | 13% | 8% | · | 29% | 40% | 3%
CCCc1nn2c(=O)cc(COC(=O)CNC(=O)COc3ccc(C)cc3)nc2s1 | 4% | 23% | · | 6%[57.1 µM] | 15%[57.1 µM] | ?
COc1ccc(-n2ncc(C(=O)NCc3ccc4c(c3)OCO4)c2C2CCN(C(=O)OC(C)(C)C)CC2)cc1 | -14% | 23% | · | -17% | -5% | 16µM*
COc1ccc(CNC(=O)CCc2cn(Cc3cc(C)ccc3C)c3ccccc23)cc1OC | -5% | -6% | · | -8% | 10% | 23µM*
Cc1occc1C(=O)NCc1cccc(CNC(=O)c2ccoc2C)c1 | 1% | -6% | 0% | -4% | 8.9µM* | 0%
O=C(CC1SC(=Nc2cccc3ccccc23)N(Cc2ccccn2)C1=O)Nc1ccccc1Br (centres undefined) | -19% | -6% | -2% | -2% | 11% | 5.2µM*
O=C1CCCC2=C1C1(CCS(=O)(=O)C1)N=C(Nc1nc3ccccc3o1)N2 (centres undefined) | 1% | · | · | · | · | ?
Cc1nc2cccnc2n1-c1cccc(C(=O)N2CCN(c3ccc(Cl)cc3)CC2)c1 | -20% | 1% | · | 3% | 10% | 18µM*
CN(C)S(=O)(=O)c1ccc(C(=O)Nc2c(C(=O)Nc3ccc(F)cc3)oc3ccccc23)cc1 | 2% | 25% | · | -1% | 13% | 14%
CCCCCC(=O)Nc1cccc(C2=NOC3(C2)C[C@@H](C(N)=O)N(C(=O)c2cc([N+](=O)[O-])cc([N+](=O)[O-])c2C)C3)c1 (some centres undefined) | -1% | 0% | -7% | -2% | 7% | 11%
O=c1[nH]c(=O)n(Cc2ccco2)c2c1C(C(F)(F)F)(C(F)(F)F)N=C(CCC1CCCCC1)N2 | -6% | 1% | 3% | -11% | -18% | -4%
O=c1c(C(c2ccccc2)c2c(O)nc3n(c2=O)CCS3)c(O)nc2n1CCS2 | -3% | -1% | -21% | -3% | 7.1µM* | 8%
O=C1OC(c2ccccc2)=NC12CC2c1ccc(Cl)cc1 (centres undefined) | ? | 3% | 16% | -2% | 7.9µM* | ?
SMILES | A549 viability | IDH1 R132H inh | Mito fusion act | TrxR1 substrate | rTrxR1 inhibitor | Nrf2 inh
COC(=O)c1ccc(NC(=O)c2nc(S(=O)(=O)Cc3cccc(C)c3)ncc2Cl)cc1 | ? | 2% | -51% | -2% | 20µM* | ?
CSc1nc2ccc(NS(=O)(=O)c3cccc(Cl)c3Cl)cc2s1 | -2% | -4% | 35µM* | -10% | -16% | -12%
CCN(CC)S(=O)(=O)c1ccc(Cl)c(NC(=S)NC(=O)C2CCCC2)c1 | -19% | -5% | ? | -4% | -8% | 8.2µM*
Cn1c(CN2CCCCC2)nc2cc(NC(=O)c3ccc(Cl)cc3)ccc21 | -5% | -22% | -3% | 8% | 25% | 5.8µM*
O=C(Nc1ccccc1-c1cn2c(CN3CCNCC3)csc2n1)c1cnc2ccccc2n1 | · | · | · | -5% | -15% | ·
CSc1ccc(CCNC(=O)CCc2c(C)nc3ncnn3c2C)cc1 | -9% | -2% | · | 3% | 30% | 3%
Cc1ccc(NCC(=O)Nc2cccc(S(=O)(=O)N(C)C)c2)cc1S(=O)(=O)N1CCCCCC1 | ? | 3% | -3% | -7% | -1% | 8.2µM*
CC(=O)c1c(C)[nH]c(C(=O)OCC(=O)c2c(N)n(C)c(=O)n(C)c2=O)c1C | · | · | -1% | · | · | ·
N#Cc1ccc(S(=O)(=O)N2CCN(S(=O)(=O)c3ccc4c(c3)OCCO4)CC2)cc1 | -1% | · | · | · | · | 16%
CS(=O)(=O)N(Cc1cccc(CN(C(C(=O)O)c2ccccc2)S(C)(=O)=O)c1)C(C(=O)O)c1ccccc1 (centres undefined) | 0% | 3% | 0% | 1% | 50µM* | 3%
CCOC(=O)/C(=C\c1cccnc1)C(=O)c1cc(C(C)=O)c(Nc2ccccc2)s1 | ? | ? | 3% | -6% | 3.2µM* | ?
CC(C)c1ccc(/C=C2\C=Cc3ccccc32)cc1 | · | · | · | -6% | ? | ·
O=C(C[C@H]1C[C@H](C(=O)N2CCCCC2)[C@@]2(CCc3ccccc3)c3[nH]c4ccc(Cl)cc4c3CCN2C1=O)NCCc1ccccn1 | ? | -27% | · | -2% | 13% | 21µM*
O=c1c(CO)cc(CO)cc(CO)c1O | -5% | 0% | 1% | -12% | -17% | -2%
CCOc1ccc2[nH]c(=O)c(C(c3nnnn3Cc3ccco3)N3CCCC(C)C3)cc2c1 (centres undefined) | 1% | -9% | 0% | 17%[57.1 µM] | 13µM* | ·
CCn1c2ccccc2c2cc(/C=N/n3cn[nH]c3=S)ccc21 | -12% | 1% | -12% | -2% | ? | ?
